The source of these data is PubChem BioAssay AID1626 (SRMLSC, 2009).

The whole screen tested about 220,000 compounds, of which about 2,000 (0.91%) were called active. Roughly 2% stayed inconclusive and do not appear here. Cut-off read from the data, not from the text of the source: inconclusive = inhibition above about 80% without an active follow-up result; inactive = below that; test concentration not stated here. Only a sample is shown. Entries with a potency or affinity are not part of this list.

In general, inhibition refers to the drop in the measured response relative to a control, in per cent.

This assay in a line: M. tuberculosis H37Rv growth inhibitors, H37Rv strain (AID 1626).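 Note: bacteria incubated seven days before Alamar blue readout; 0% = bacteria only wells and 100% = bacteria with antibiotic wells.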 The settings on record: active compounds read high, concentration not given here.
With `Cc1ccc(NC(=O)COC(=O)c2ccc([N+](=O)[O-])o2)cc1S(=O)(=O)N1CCCCC1`, the inhibition was 8.45% (inactive).
Next, `O=C1c2ccccc2C(=O)N1CN(C(=O)c1ccccc1)c1ccc(O)cc1`: -0.6% (inactive); `Cc1cccnc1CCNC(=O)CCc1nnc(-c2ccccc2)o1`: 5.3% (inactive); `CCCN1CCN(C(=O)c2ccc(Sc3ccc(C)cc3)c(NC(C)=O)c2)CC1`: 3.99% (inactive).
With `CC(C)(C)c1ccccc1OCCCCN1CCCC1`, the inhibition is 6.1% (inactive).
The same measure for `CC(C)(C)c1ccccc1OCCN1CCCC1`: -0.65% (inactive); for `CNC(=O)NC(=O)COC(=O)c1ccc(-n2c(C)ccc2C)cc1`: 20.2% (inactive).
With `CCOc1ccc(NC(=O)CSc2nnc(C3CC3)n2C)cc1`, the inhibition is 27.2% (inactive).
Turning to `Cc1ccc(S(=O)(=O)N(CCCO)Cc2cc3c(C)ccc(C)c3[nH]c2=O)cc1`, the inhibition is -4.12% (inactive).
Next, `c1ccc(CC2CCN(c3nc4ccccc4n4nnnc34)CC2)cc1`: 12.1% (inactive); `c1ccc(CN2CCN(c3nc4ccccc4n4cnnc34)CC2)cc1`: 6.21% (inactive); `O=C(Nc1cccc(C(F)(F)F)c1)C1CCCN1S(=O)(=O)c1cccc2cccnc12` (stereo not drawn): -8.3% (inactive).
For the compound `CCCNC(=O)c1ccc2c(=O)c(O)c(-c3ccc(OC)cc3)[nH]c2c1`, the inhibition was -8.43% (inactive).
For the compound `CCO[C@@H]1OC(C(=O)O)=C[C@H](C2CCCCC2)[C@H]1CCCO`, the inhibition was 6.74% (inactive).
The same measure for `CCN(CC)c1ccc(NC(=O)c2ccc(Br)o2)cc1`: -1.94% (inactive).
For `CCCCOC(=O)Nc1ccc(C(=O)OC)cc1`, the inhibition is -7.29% (inactive).
Next, `COc1ccc(NC(=O)c2ccc(Br)o2)cc1`: -11.7% (inactive).
Next, `CCOC(=O)NCCOC(=O)Nc1ccc(Cl)cc1`: 2.79% (inactive).
Consider `CCCCOC(=O)Nc1cccc(C(=O)OCC)c1`, for which the inhibition was 4% (inactive).
Consider `CCCOC(=O)c1ccc(NC(=O)c2cc(OC)c(OC)c(OC)c2Br)cc1`, for which the inhibition was -1.63% (inactive).
The same measure for `CCOC(=O)c1ccc(NC(=O)c2cc(OC)c(OC)c(OC)c2Br)cc1`: 30.9% (inactive); for `CCCCOC(=O)Nc1ccc(C(N)=O)cc1`: -2.7% (inactive); for `O=C1CCC2c3ccc4ccccc4c3CCN12` (stereo not drawn): -9.72% (inactive).
The same measure for `O=C(O)c1ccccc1C(=O)NCc1cccnc1`: -5.59% (inactive); for `COc1ccc(-n2c(NN)nc3sc4c(c3c2=O)CCCC4)cc1`: 9.05% (inactive); for `COc1ccc(-n2c(C)nc3sc4c(c3c2=O)CCC4)cc1`: -4.02% (inactive).
Next, `CNC(C)C#Cc1ccc2c(=O)c3cc(C)c(C)cc3oc2c1` (stereo not drawn): -0.56% (inactive).
On to `Cn1nc(C(=O)OCC(=O)Nc2ccc(S(N)(=O)=O)cc2)c2ccccc2c1=O`, for which the inhibition is 4.62% (inactive).
Next, `COc1ccc(CCNC(=O)CSCc2ccc(F)cc2)cc1OC`: -4.44% (inactive).
Next, `Cc1ccccc1OC(=O)CCC(=O)OCCCC(F)(F)C(F)(F)F`: -4.35% (inactive); `c1ccc2c(c1)CC(N1CCCCC1)c1ccccc1N2` (stereo not drawn): -6.95% (inactive).
Next, `COCCCN1CCN(C2Cc3ccccc3Sc3ccc(Cl)cc32)CC1` (stereo not drawn): 54.7% (inactive); `CCc1nnc(NC(=O)CSc2nc3cc4c(cc3cc2CC)OCCO4)s1`: 7.01% (inactive).
Turning to `Cn1c(CN2CCOCC2)nnc1SCC(N)=O`, the inhibition was 7.64% (inactive).
In the case of `O=C(NCCSCc1c(F)cccc1Cl)c1ccc(CN2CCOCC2)cc1`, the inhibition is 0.75% (inactive).
For `CC1CCN(S(=O)(=O)N2CCC(C(=O)O)CC2)CC1`, the inhibition is -4.2% (inactive).
The same measure for `C=CCNC(=O)NC(=O)CSc1nnc(C(F)(F)F)n1C`: -4.51% (inactive).
For `CCCc1cc(=O)oc2cc(OCC(=O)OC)cc(OCC(=O)OC)c12`, the inhibition is 6.75% (inactive).
As to `CCCCCCc1ccc(OCC(=O)O)cc1OCC(=O)O`, the inhibition was -14.7% (inactive).
With `Cn1c2ccc(F)cc2c2ncn(CC3CCCO3)c(=O)c21` (stereo not drawn), the inhibition is -14% (inactive).
Next, `CCCCn1c(=O)c(C(=O)NCc2ccncc2)c(O)c2ccccc21`: -0.26% (inactive); `CCCn1c(=O)c(C(=O)NCc2cccnc2)c(O)c2ccccc21`: -5.34% (inactive).
Next, `CC(C)Cn1c(=O)c(C(=O)Nc2cnccn2)c(O)c2ccccc21`: -13.3% (inactive).
The same measure for `CCCCCn1c(=O)c(C(=O)NCc2ccncc2)c(O)c2ccccc21`: 41.4% (inactive).
In the case of `O=C(/C=C/c1ccco1)NC(=S)Nc1ccccn1`, the inhibition is 2.96% (inactive).
As to `COc1ccc(S(=O)(=O)N(C)C2CCN(C)CC2)cc1`, the inhibition was -0.56% (inactive).
`CC(=O)c1ccc(C(=O)N2CCC(CO)(Cc3cccc(C(F)(F)F)c3)CC2)cc1`: the inhibition is -0.21% (inactive).
Next, `CC1=C(C(=O)NC2CCC(C)CC2)C2(CCC(C)CC2)OC1=O` (stereo not drawn): 3.77% (inactive); `Cc1ccc(/C=C/C(=O)c2ccccc2O)cc1`: 11.9% (inactive); `COC(=O)C1C(=O)C(C(=O)/C=C/c2ccccc2)C(=O)CC1(C)C` (stereo not drawn): -2.58% (inactive).
The same measure for `CCc1ccc(/C=C/C(=O)c2c(C)cc(C)[nH]c2=O)cc1`: 8.7% (inactive); for `CCc1ccc(/C=C/C(=O)c2ccc(S(=O)(=O)N(C)C)cc2)cc1`: 6.7% (inactive).
The same measure for `Cc1ccc(C(=O)C2C(=O)c3ccccc3C2=O)cc1`: 39.5% (inactive).
In the case of `O=C(c1ccccc1)C1C(=O)c2ccccc2C1=O`, the inhibition was -2.43% (inactive).
Consider `CNc1nc(-c2ccc3c(c2)CCN3C(=O)c2ccccc2F)cs1`, for which the inhibition was 0.06% (inactive).
Take `CC(C)(C)NC(=O)CN(C(=O)CSc1nnc(COc2ccccc2)o1)c1cccc(F)c1`: the inhibition is 4.71% (inactive).
Regarding `CC(C)OP(=O)(OC(C)C)C(NCc1ccccc1)c1ccccc1` (stereo not drawn), the inhibition is 4.8% (inactive).
Next, `COC(=O)c1c(-c2ccccc2)noc1C`: -2.56% (inactive); `COc1ccc(/C=N/NC(=O)Nc2nonc2N)cc1`: -4.3% (inactive); `OCCCNCc1cccc2ccccc12`: 3.9% (inactive).
The same measure for `O=C(Nc1ccccc1Cl)c1csc(-c2cccnc2)n1`: 2.6% (inactive); for `Cc1[nH]c(C)c2c(=O)n(-c3ccccc3)ncc12`: 3.67% (inactive).
Next, `CCCSc1cc(N2CCCC2)nc(-c2ccccc2)n1`: 6.61% (inactive); `CCSc1cc(N2CCCC2)nc(-c2ccc(C)cc2)n1`: 3.04% (inactive).
As for `CC(C)(CC(=O)O)CC(=O)NNc1ncccc1C#N`, the inhibition was 9.47% (inactive).
Next, `CCOc1ccc(/C=N/N(C)c2ccccc2)cc1OC`: 33.5% (inactive); `O=C(O)C1CCCCC1C(=O)Nc1ccc(F)c(F)c1` (stereo not drawn): 0.5% (inactive); `Cc1ccc(NC(=O)C2CCCCC2C(=O)O)cc1C` (stereo not drawn): 1.55% (inactive).
The same measure for `COc1cc(/C=N/NC(N)=O)ccc1OCC(=O)N1C(C)CCCC1C` (stereo not drawn): -1.38% (inactive).
Consider `O=C(c1ccccc1)c1cc2ccccc2o1`, for which the inhibition is 1.99% (inactive).
Next, `CN(C)/C=N/c1ncc(C(=O)c2ccccc2)s1`: -11.7% (inactive).
Consider `Nc1nc(Nc2ccccc2)sc1C(=O)c1ccccc1`, for which the inhibition was 36.1% (inactive).
Regarding `Cc1sc(N)c(C(=O)c2ccccc2)c1C`, the inhibition is -10.3% (inactive).
On to `COC(=O)CCCC1=CC2=C(c3ccccc3)C(=O)C(C)(OC(=O)C3CCCC3)C(=O)C2=CN1CCc1c[nH]c2ccccc12` (stereo not drawn), for which the inhibition is 0.18% (inactive).
Take `COc1ccc(-n2c(C)cc(C(=O)Cn3nnc4ccccc4c3=O)c2C)cc1`: the inhibition was -8.34% (inactive).
Next, `Cc1ccc(CN(c2ccc(C(=O)N3CCc4ccccc4C3)cc2)S(C)(=O)=O)cc1`: 6.8% (inactive).
As for `N#Cc1ccccc1Cn1cc(C(=O)c2cccs2)c2ccccc21`, the inhibition was 7.78% (inactive).
In the case of `Nc1nc(Nc2cccc(F)c2)nc(NCCO)c1[N+](=O)[O-]`, the inhibition was 7.19% (inactive).
With `CC1CCC(C(C)C)C(OC(=O)COC(=O)c2ccc(N)cc2)C1` (stereo not drawn), the inhibition was 68.7% (inactive).
The same measure for `CC1CCC(C(C)C)C(OC(=O)CSc2nccc(=O)[nH]2)C1` (stereo not drawn): -8.76% (inactive); for `CC1CCC(C(C)C)C(OC(=O)COC(=O)c2ccc(=O)[nH]c2)C1` (stereo not drawn): -0.66% (inactive); for `CC1CCC(C(C)C)C(OC(=O)COC(=O)c2cccn2C)C1` (stereo not drawn): -6.06% (inactive).
The same measure for `CC1CCC(C(C)C)C(OC(=O)Cn2nnc3c(cnn3-c3ccccc3)c2=O)C1` (stereo not drawn): 1.77% (inactive).
For the compound `CC1CCC(C(C)C)C(OC(=O)COC(=O)c2ccccc2N)C1` (stereo not drawn), the inhibition is 6.07% (inactive).
Next, `CCOc1ccc(CCNC(=O)Cn2cccc2C(=O)c2ccccc2C)cc1OCC`: 4.18% (inactive); `Cc1c(-c2n[nH]c(=S)n2-c2ccc(Br)cc2)nnn1-c1ccc(Cl)cc1`: 4.27% (inactive).
Next, `CCOC(CNc1c([N+](=O)[O-])c(=O)n(C)c(=O)n1C)OCC`: 3.27% (inactive); `Cc1ccccc1NC(=O)OCc1cccnc1Sc1ccc(Cl)cc1`: 0.86% (inactive); `Cn1c(SCC(=O)O)nc2ccccc2c1=O`: 3.07% (inactive).
Next, `Cc1ccc(Sc2ccc(/C=C3/C(=O)NN(c4ccccc4)C3=O)o2)cc1`: 75.7% (inactive); `CN1C(=O)C(=Cc2ccc(Sc3ccccc3)o2)C(=O)N(C)C1=O`: 41% (inactive); `CCCCc1nnc(NC(=O)CN2C(=O)c3ccccc3C2=O)s1`: 0.96% (inactive).
`CCOC(=O)COc1ccc(S(=O)(=O)N2CCN(c3ccc(F)cc3)CC2)cc1`: the inhibition was 8.22% (inactive).
Turning to `CN1CCN(C(=O)/C(=C\c2cccc([N+](=O)[O-])c2)NC(=O)c2cccs2)CC1`, the inhibition was -3.33% (inactive).
Regarding `O=C(NC1CCCCC1)C(c1ccc2ncccc2c1)N(Cc1ccc2c(c1)OCO2)C(=O)c1cccs1` (stereo not drawn), the inhibition is 8.94% (inactive).
Next, `O=C(NC1CCCCC1)C(c1ccc2ncccc2c1)N(Cc1ccco1)C(=O)c1ccc2c(c1)OCCO2` (stereo not drawn): 13.5% (inactive); `COc1ccc(CN(C(=O)c2ccc3c(c2)OCCO3)C(C(=O)NC2CCCCC2)c2ccc3ncccc3c2)cc1` (stereo not drawn): 67.9% (inactive).
In the case of `O=C(NC1CCCCC1)C(c1ccc2ncccc2c1)N(Cc1ccccc1)C(=O)c1cccs1` (stereo not drawn), the inhibition is 40.5% (inactive).
